The structures appear in SMILES notation. The panel holds about 83,000 compounds, 20% with a hit somewhere; the sample as a whole holds those more often.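 Values shown are percent growth following 48 h exposure of cells in 96-well plates to a single concentration of compound; below 10 was considered active.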 Values without a mark were called inactive. Calls of active or inactive are those of the source.

Our source for the growth values is PubChem BioAssay (NCI).

What all share (experiment): NCI-60 one-dose screen, 48 h (100 = growth as untreated, 0 = no growth, -100 = all killed)
What all share (conditions): 10 µM

Experiment [1] concerns SR leukemia.
For experiment [2], the system named is RPMI-8226 leukemia.
For experiment [3], the system named is OVCAR-8 ovarian.
For experiment [4], the system named is OVCAR-5 ovarian.
The subject of experiment [5] is OVCAR-4 ovarian.
The subject of experiment [6] is SK-OV-3 ovarian.
For experiment [7], the system named is IGROV1 ovarian.
Experiment [8] has as its system OVCAR-3 ovarian.
Experiment [9] deals with HS 578T breast.
The subject of experiment [10] is NCI/ADR-RES ovarian.
Experiment [11] concerns T-47D breast.
The subject of experiment [12] is BT-549 breast.
In experiment [13] the test system is MDA-MB-435 melanoma.
Experiment [14] concerns SW-620 colon.
Experiment [15] relates to MCF7 breast.
The subject of experiment [16] is HCT-116 colon.
Experiment [17] deals with HCC-2998 colon.
The test system of experiment [18] is KM12 colon.

As for `C#C[C@]1(O)CC[C@H]2[C@@H]3CC[C@H]4CC(F)(F)CC[C@]4(C)[C@H]3CC[C@@]21C`, the growth in experiment [1] is 8.15% (active); in [2] it was 80.1%; in [3] it was 84.6%; in experiment [4] it was 88.5%; in experiment [5], 94.2%; in [6], 60.8%. The growth is 94.2% in experiment [7]; 93.9% in experiment [8]; 77.6% in experiment [9]; 92.2% in experiment [10]; 64.7% in experiment [11]; 58.6% in experiment [12]. Also, the growth in [13] was 84%; in [14] it was 87.9%; in [15], 88.9%; in experiment [16] it was 76.6%; in experiment [17] it was 112%; in experiment [18] it was 87.2%.
Take `Cc1cc(C)c(/C=C2\C(=O)Nc3ccc(NC(=O)CCCCCCC(=O)NO)cc32)[nH]1`: the growth in experiment [1] is 22.1%; in [2], 40.6%; in [3], 17.7%; in [4] it was 15.9%; in experiment [5] it was 50.5%; in experiment [6] it was 31.3%. Besides, the growth in [7] was 37.9%; in experiment [8], 19.4%; in experiment [9], 21.6%; in experiment [10] it was 92.1%; in [11], 15.3%; in experiment [12], 47.5%. Besides, the growth in experiment [13] is 2.24% (active); in experiment [14], 5.42% (active); in experiment [15], 12.2%; in [16], -77.2% (active); in [17], 40.2%; in experiment [18], 60.2%.
`COc1ccc(S(=O)(=O)Nc2cc(/C=C\c3cc(OC)c(OC)c(OC)c3)ccc2OC)cc1`: the growth in experiment [1] was 10.2%; in experiment [2], 7.64% (active); in experiment [3], 9.01% (active); in experiment [4] it was 30.7%; in experiment [5] it was 34.4%; in experiment [6], 11.8%. Moreover, the growth is 13.6% in [7]; -19.8% (active) in [8]; 10.6% in experiment [9]; 11% in [10]; 71.7% in experiment [11]; 26.9% in experiment [12]. The growth in [13] was -37.9% (active); in experiment [14], 21.3%; in [15] it was -9.99% (active); in experiment [16], 4.3% (active); in [17], 16%; in experiment [18], -5.35% (active).
On to `CC(=O)Oc1ccc(C2=Cc3ccc(OC(C)=O)cc3OC2C)cc1` (centres undefined), for which the growth in experiment [1] is 8.85% (active); in [2], 19.5%; in [3] it was 60.9%; in [4] it was 122%; in experiment [5] it was 79.4%; in experiment [6], 81%. Further, the growth in experiment [7] is 55.8%; in experiment [8], 33.1%; in experiment [9] it was 42.8%; in [10], 25%; in experiment [11], 88.5%; in experiment [12] it was 42.9%. The growth in experiment [13] is 25.2%; in experiment [14], 47%; in [15], 49.1%; in experiment [16], 38.3%; in experiment [17], 78.2%; in experiment [18], 39%.
On to `COC(=O)[C@]12CC[C@@H](C)[C@H](C)[C@@H]1C1=CC[C@@H]3[C@@]4(C)C[C@@H](O)[C@H](O)[C@@](C)(CO)[C@@H]4[C@H](O)C[C@@]3(C)[C@]1(C)CC2`, for which the growth in experiment [1] was -36.5% (active); in experiment [2] it was -20.7% (active); in [3], -27.3% (active); in [4], -21.6% (active); in experiment [5], -11% (active); in experiment [6], -33.1% (active). The growth is -19.8% (active) in experiment [7]; -64.9% (active) in [8]; -13% (active) in [9]; -22.8% (active) in experiment [10]; -47.1% (active) in [11]; -66.1% (active) in experiment [12]. In addition, the growth was -66.9% (active) in experiment [13]; -54.1% (active) in experiment [14]; -24.3% (active) in experiment [15]; -82.3% (active) in experiment [16]; -89.2% (active) in [17]; -74.2% (active) in experiment [18].
Consider `COC(=O)c1c(C)nc(Nc2nc3ccccc3s2)nc1-c1ccc(Cl)cc1Cl`, for which the growth in experiment [1] was 99.4%; in experiment [2], 96.2%; in experiment [3], 103%; in experiment [4], 113%; in experiment [5], 91.6%; in experiment [6], 102%. Moreover, the growth in experiment [7] is 124%; in experiment [8], 92.2%; in experiment [9], 108%; in experiment [10] it was 104%; in experiment [11], 105%; in experiment [12], 101%. Moreover, the growth in experiment [13] was 111%; in experiment [14] it was 104%; in experiment [15], 78.5%; in [16], 98.4%; in experiment [17], 108%; in experiment [18] it was 103%.
Turning to `COc1cc(C2=Nc3c/c(=C\c4c(O)[nH]c5ccc(Cl)cc45)ccc3=N2)cc(OC)c1OC`, the growth in experiment [1] was -18% (active); in experiment [2], 16.3%; in experiment [3], -71.4% (active); in experiment [4], 79.6%; in [5], -83.1% (active); in [6] it was 85.7%. Also, the growth is 49% in experiment [7]; 17.3% in [8]; -43.3% (active) in experiment [9]; 52.2% in [10]; 48.5% in experiment [11]; -28.2% (active) in [12]. Moreover, the growth in experiment [13] was -65.7% (active); in experiment [14], -48.2% (active); in experiment [15], -41.8% (active); in experiment [16], -51.4% (active); in experiment [17], 66.3%; in experiment [18], 5.27% (active).
`CC(C)C(C)C(N)C(=O)O` (centres undefined): the growth was 93.7% in [1]; 99.6% in [2]; 105% in experiment [3]; 114% in [4]; 115% in experiment [5]; 96% in experiment [6]. Moreover, the growth was 101% in [7]; 111% in experiment [8]; 117% in [9]; 107% in [10]; 102% in experiment [11]; 90.7% in [12]. Moreover, the growth in experiment [13] was 105%; in experiment [14] it was 110%; in experiment [15], 92.9%; in experiment [16], 94.5%; in experiment [17], 101%; in [18] it was 103%.
